This passage reports binding signal results from article PMC8384837, “Expanding the binding specificity for RNA recognition by a PUF domain”.

What all share (assay): yeast three-hybrid, YBZ-1, SC-Leu-His + 0.5 mM 3-AT, 4 days
Conditions in all cases: tags: N-Gal4 AD-HA kept; label: inside an RPR1-promoter hybrid RNA with tandem MS2 sites; ssRNA

One experiment concerns the target PUM1 PUF domain R1-KCS (Homo sapiens, UniProt Q14671 828-1176, S863K;R864C;Q867S). In a few lines: (§1)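 Matching RNA elements and Pumilio-1 PUF domain libraries, randomized at the three base-contacting residues of every repeat, were co-expressed from a centromeric plasmid in strain YBZ-1 (LexA–MS2 coat fusion, HIS3 reporter). The repeat regions were PCR-amplified and Illumina-sequenced from cells grown four days on SC-Leu (input) or SC-Leu-His + 0.5 mM 3-AT (selection). The interaction score is the log change in variant frequency from input to selection. It is computed in log2, with a pseudocount of 1 for absent variants.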

The next experiment deals with PUM1 PUF domain R5-KER (Homo sapiens, UniProt Q14671 828-1176, C1007K;R1008E;Q1011R). The gist of the method: as §1
The next experiment concerns the target PUM1 PUF domain R7-RRW (Homo sapiens, UniProt Q14671 828-1176, S1079R;N1080R;E1083W). In a few lines:
as §1

In a further experiment the target is PUM1 PUF domain R2-EWD (Homo sapiens, UniProt Q14671 828-1176, N899E;Y900W;Q903D). The gist of the method: as §1
The target of another experiment is PUM1 PUF domain R3-RRT (Homo sapiens, UniProt Q14671 828-1176, C935R;Q939T). The gist of the method: as §1
PUM1 PUF domain R3-RRT, sequence (Q14671 828-1176 C935R/Q939T): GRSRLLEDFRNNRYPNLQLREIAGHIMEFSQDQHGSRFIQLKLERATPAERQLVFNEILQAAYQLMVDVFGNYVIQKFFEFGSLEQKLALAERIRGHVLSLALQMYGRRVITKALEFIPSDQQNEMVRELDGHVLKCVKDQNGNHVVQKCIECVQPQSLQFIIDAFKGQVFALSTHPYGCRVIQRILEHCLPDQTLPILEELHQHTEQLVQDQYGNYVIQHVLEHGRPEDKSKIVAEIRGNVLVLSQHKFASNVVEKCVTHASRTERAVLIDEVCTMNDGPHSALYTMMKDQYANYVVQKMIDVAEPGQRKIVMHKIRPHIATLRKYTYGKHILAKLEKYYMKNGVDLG

PUM1 PUF domain R7-RRW, sequence (Q14671 828-1176 S1079R/N1080R/E1083W): as the sequence (Q14671 828-1176 C935R/Q939T) above, with R108C, T112Q, S252R, N253R, E256W counted along it
PUM1 PUF domain R1-KCS, sequence (Q14671 828-1176 S863K/R864C/Q867S): as the sequence (Q14671 828-1176 C935R/Q939T) above, with S36K, R37C, Q40S, R108C, T112Q counted along it
PUM1 PUF domain R2-EWD, sequence (Q14671 828-1176 N899E/Y900W/Q903D): as the sequence (Q14671 828-1176 C935R/Q939T) above, with N72E, Y73W, Q76D, R108C, T112Q counted along it
PUM1 PUF domain R5-KER, sequence (Q14671 828-1176 C1007K/R1008E/Q1011R): as the sequence (Q14671 828-1176 C935R/Q939T) above, with R108C, T112Q, C180K, R181E, Q184R counted along it

With “GGCUAGAACUAGUGGAUCCCCCGGCGCCCGGCGGCUCGAGCCCGGGUAAGUGUAAAUUGUCUGCAUGCCGCCGGGCGCCAUGCCUGCAGGUCGACUCUAGAAAACAUG”, in the experiment with PUM1 PUF domain R1-KCS, the binding signal is 4.89 log2 enrichment (interaction score).

Take “GGCUAGAACUAGUGGAUCCCCCGGCGCCCGGCGGCUCGAGCCCGGGUAAGUGUAAAUCGUCUGCAUGCCGCCGGGCGCCAUGCCUGCAGGUCGACUCUAGAAAACAUG”: in the experiment with PUM1 PUF domain R1-KCS, the binding signal is 4.55 log2 enrichment (interaction score).

For “GGCUAGAACUAGUGGAUCCCCCGGCGCCCGGCGGCUCGAGCCCGGGUAAGUGUCAAUAGUCUGCAUGCCGCCGGGCGCCAUGCCUGCAGGUCGACUCUAGAAAACAUG”, in the experiment with PUM1 PUF domain R5-KER, the binding signal is 2.91 log2 enrichment (interaction score).

Turning to “GGCUAGAACUAGUGGAUCCCCCGGCGCCCGGCGGCUCGAGCCCGGGUAAGUUUAAAUAGUCUGCAUGCCGCCGGGCGCCAUGCCUGCAGGUCGACUCUAGAAAACAUG”, the binding signal in the experiment with PUM1 PUF domain R7-RRW is 4.75 log2 enrichment (interaction score).

Take “GGCUAGAACUAGUGGAUCCCCCGGCGCCCGGCGGCUCGAGCCCGGGUAAGUCUAAAUAGUCUGCAUGCCGCCGGGCGCCAUGCCUGCAGGUCGACUCUAGAAAACAUG”: in the experiment with PUM1 PUF domain R7-RRW, the binding signal is 4.3 log2 enrichment (interaction score).

In the case of “GGCUAGAACUAGUGGAUCCCCCGGCGCCCGGCGGCUCGAGCCCGGGUAAGUGUAAAGAGUCUGCAUGCCGCCGGGCGCCAUGCCUGCAGGUCGACUCUAGAAAACAUG”, the binding signal in the experiment with PUM1 PUF domain R2-EWD is 9.68 log2 enrichment (interaction score).

With “GGCUAGAACUAGUGGAUCCCCCGGCGCCCGGCGGCUCGAGCCCGGGUAAGUGUAAUUAGUCUGCAUGCCGCCGGGCGCCAUGCCUGCAGGUCGACUCUAGAAAACAUG”, in the experiment with PUM1 PUF domain R3-RRT, the binding signal is 3.01 log2 enrichment (interaction score).
